From PubChem BioAssay
Most compounds without a hit are left out; they make up all but 21% or so of the library.
D3 ag – qHTS of D3 Dopamine Receptor Agonist: qHTS; D(3) dopamine receptor (Homo sapiens), P35462; D3R DiscoveRx beta-arrestin cells, luminescence, 90 min; max activation, %; actives 0.58% (n = 410,000); AID 652048, 2013; in the data active means max activation above about 30%
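Agonist-mode cell screen: cells plated at 1500/well and incubated overnight at 37 °C, then exposed to library compounds for 90 min at 37 °C. Detection reagent was added for 30–60 min at room temperature, and luminescence was read.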
ClpP mod – qHTS Assay for Activators of ClpP. Potency, µM (series often up to 57.5 µM). actives 1.9% (n = 340,000). purified B. subtilis ClpP, FRET peptide cleavage, 20 min. AID 651965, 2013. ATP-dependent Clp protease proteolytic subunit (Bacillus subtilis (strain 168)), P80244; active means well fitted falling curve with a large enough effect; inconclusive means small, poorly fitted or top-dose-only effect; inactive means no such curve, though single readings can be large or run the other way; further: the source files actives as falling curves though it sought activators and does not explain the sign; nearly all actives have a fitted effect of over 65% in size
Target sequence (P80244 whole entry, looked up): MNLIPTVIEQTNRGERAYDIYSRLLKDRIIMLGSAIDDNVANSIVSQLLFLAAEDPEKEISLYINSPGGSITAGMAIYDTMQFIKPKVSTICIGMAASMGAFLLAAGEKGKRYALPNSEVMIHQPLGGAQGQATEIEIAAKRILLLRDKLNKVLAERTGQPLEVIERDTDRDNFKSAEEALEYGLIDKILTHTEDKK
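Buffer: 100 mM Tris/HCl pH8, 100 mM KCl, 0.05% low protease BSA, 2.5% glycerol, 0.01% Tween-20. ClpP 10 microg/mL final; 20 min RT; delta FRET normalized to ADEP and DMSO controls.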
DRD3 antagonist – qHTS of D3 Dopamine Receptor Antagonist: qHTS. D(3) dopamine receptor (Homo sapiens), P35462. D3R cells, DiscoveRx beta-arrestin luminescence, antagonist mode; hits give low values. max response, negative = inhibition, %. actives 2.5% (n = 360,000); in the data active means max response below about -50%; inconclusive means no clear call, values can overlap the other calls
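Cells plated overnight at 1500 cells/well, then exposed to library compounds with dopamine controls for 90 minutes at 37 degrees C. DiscoveRx reagent added for 30–60 minutes at room temperature; luminescence read, quantitative HTS format.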
IL1B secr inh – qHTS for Inhibitors of Inflammasome Signaling: IL-1-beta AlphaLISA Primary Screen; activity change, % at 57.5 µM; AID 743279, 2014; THP-1 LPS/ATP IL-1B secretion, AlphaLISA, 16 h; hits give low values; actives 4.7% (n = 360,000); in the data active means activity change below about -50%; inconclusive means mostly about -30% to -49%
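Secreted IL-1B measured by AlphaLISA bead assay after 16 h compound exposure of THP-1 cells; compounds (final up to 57.5 uM) added 1 h before LPS (250 ng/mL) and ATP (1.25 mM) stimulation; lower signal means less secretion.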
DT40 TDP1 CPT – qHTS for Inhibitors of human tyrosyl-DNA phosphodiesterase 1 (TDP1): qHTS in cells in presence of CPT. chicken DT40 Tdp1-/-;hTDP1 cells + 20 nM CPT, ATP luminescence, 48 h. Potency, µM (top dose mostly 46.2 µM), most hits filed as inhibitors. actives 12% (n = 420,000). AID 686979, 2013; further: nearly all actives have a fitted effect of over 55% in size
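Cell growth measured by CellTiter-Glo luminescence after a minimum 48 h, 37 C compound exposure with 20 nM CPT in Tdp1-knockout DT40 cells stably expressing hTDP1, seeded 400/well; qHTS titration format.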
TDP1 cell noCPT – qHTS for Inhibitors of human tyrosyl-DNA phosphodiesterase 1 (TDP1): qHTS in cells in absence of CPT; DT40 Tdp1-/- hTDP1 cells, no CPT, ATP luminescence, 48 h; Potency, µM (titrated, usually from 46.2 µM), usual class: inhibitors; actives 15% (n = 420,000); AID 686978, 2013; further: nearly all actives have a fitted effect of over 55% in size
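Growth of hTDP1-complemented DT40 Tdp1-knockout cells is measured by ATP luminescence after at least 48 hr compound exposure at 37 °C, with DMSO substituting for the 20 nM CPT used in the parallel screen.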
Large screens that a line does not name were inactive. Unless noted, the call rests on the fitted dose curve; in most records, active means well fitted inhibition curve with a large enough effect; inconclusive means small, poorly fitted or top-dose-only effect; inactive means flat fitted curve, though single readings scatter.

CCC1CN(S(=O)(=O)c2cc(-c3cc(C)no3)ccc2C)c2cc(Cl)ccc2O1 (configuration not stated)	DT40 TDP1 CPT 13µM, TDP1 cell noCPT 23µM (no result: DRD3 antagonist, IL1B secr inh)
Cc1ccc(-n2nc(C)c3c(C(=O)NCCc4ccccc4)cc(C)nc32)cc1	DT40 TDP1 CPT inconclusive, TDP1 cell noCPT inconclusive (no result: DRD3 antagonist, IL1B secr inh)
Cc1cccc(NS(=O)(=O)c2ccc3c(c2)CCN3C(=O)C2CCC2)c1	DT40 TDP1 CPT 18.4µM, TDP1 cell noCPT 18.4µM (no result: DRD3 antagonist, IL1B secr inh)
CSCCNC(=O)c1ccc(OC2CCN(S(=O)(=O)N(C)C)CC2)cc1	none
O=C(CN(C(=O)CCC(=O)Nc1nccs1)c1ccc(F)cc1)NCc1ccc(F)cc1	none
COc1ccc(/C=C/C(=O)c2ccc3c(c2)OCCO3)cc1[N+](=O)[O-]	DRD3 antagonist -51, IL1B secr inh -55, DT40 TDP1 CPT inconclusive, TDP1 cell noCPT 15µM
N=c1c2c(-c3ccccc3)c(-c3ccccc3)n(Cc3ccco3)c2ncn1CCCn1ccnc1	DT40 TDP1 CPT 18µM, TDP1 cell noCPT 18µM
Cc1ccccc1C(=O)Nc1cccc(-c2cn3ccccc3n2)c1	IL1B secr inh -80, DT40 TDP1 CPT inconclusive, TDP1 cell noCPT inconclusive (no result: ClpP mod)
COc1cccc(-c2nc(NCCN3CCOCC3)c3ccccc3n2)c1O	DT40 TDP1 CPT 15µM, TDP1 cell noCPT 18µM
CCOc1ccc(-c2ccc3nnc(SCC(=O)NCC4CCCO4)n3n2)cc1 (configuration not stated)	ClpP mod 32µM
Cn1c(CCN2CCOCC2)nc2cc(NS(=O)(=O)c3ccccc3)ccc21	TDP1 cell noCPT inconclusive (no result: ClpP mod)
Cc1oc(-c2ccc(F)cc2)nc1CN(Cc1ccccn1)CC1CCCO1 (configuration not stated)	DT40 TDP1 CPT inconclusive, TDP1 cell noCPT 29µM (no result: ClpP mod)
Cc1cccc(N2CCN(C(=O)CC(NC(=O)c3ccccc3Cl)c3ccccc3)CC2)c1C (configuration not stated)	DT40 TDP1 CPT 18µM, TDP1 cell noCPT inconclusive (no result: ClpP mod)
Cc1cc(C)n(-c2nc3ccccc3c(=O)n2OCc2ccc(F)cc2)n1	DT40 TDP1 CPT inconclusive, TDP1 cell noCPT inconclusive
COCc1ccc(CN2CCC(n3nccc3NC(=O)CCCc3ccccc3)CC2)o1	none
COc1cccc(C2C3=C(CC(C)(C)CC3=O)Nc3cc4c(cc32)OCO4)c1 (configuration not stated)	IL1B secr inh inconclusive
CC(NC(=O)CSc1ncccn1)c1ccc(Cl)cc1Cl (configuration not stated)	TDP1 cell noCPT inconclusive (no result: ClpP mod)
COc1ccc(CNC(=S)Nc2cc(C)cc(C)c2)cc1	DT40 TDP1 CPT inconclusive, TDP1 cell noCPT inconclusive
O=C1/C(=C\c2ccc(O)c(O)c2)C(c2ccccc2)=NN1c1ccccc1	DT40 TDP1 CPT inconclusive, TDP1 cell noCPT 21µM (no result: ClpP mod)
CCOC(=O)c1ccc(NC(=O)CC2C(=O)N(c3ccc(C)cc3)C(=O)N2C2CCCCC2)cc1 (configuration not stated)	none (no result: DRD3 antagonist, IL1B secr inh)
CC1CN(S(=O)(=O)c2cccc(C(=O)Nc3ccc4c(c3)CCC4)c2)CC(C)O1 (configuration not stated)	IL1B secr inh inconclusive, DT40 TDP1 CPT 1.16µM, TDP1 cell noCPT 1.16µM
Cc1ccc(OCCN(C)C(=O)c2cc(COc3ccc(F)cc3F)on2)cc1	none
Cc1c(Cl)cc(-n2cnnn2)cc1[N+](=O)[O-]	none
Cc1cc(C)nc(SCC(=O)NN=C2CCCC2)n1	DT40 TDP1 CPT inconclusive, TDP1 cell noCPT 21µM
